# Measurements as given in PubChem BioAssay (NCI).
# Values joined by “and” are separate entries in the source; they are usually repeats but may differ in a detail not shown here. Equal entries are not always repeated. About 83,000 compounds went through this panel and 20% of them were active in at least one assay; those are over-represented in the sample as a whole.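 Percent growth is the endpoint: 0 to 100 indicates growth inhibition (40 means 60% inhibition), 0 means no net growth, and negative values indicate cell death.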 More than one record can exist for a structure, and the calls need not agree. Active and inactive are the calls of the source. Rule for the calls: active = growth percent below 10; inactive = the rest.
# How the values were obtained:
# Assay in all cases: NCI-60 one-dose screen, 48 h (100 = growth as untreated, 0 = no growth, -100 = all killed)
# Settings in all cases: 10 µM unless noted
# HCT-15 colon = tested on: HCT-15 colon
# HT29 colon = tested on: HT29 colon
# SNB-75 CNS = tested on: SNB-75 CNS
# SNB-19 CNS = tested on: SNB-19 CNS
# U251 CNS = tested on: U251 CNS
# PC-3 prostate = tested on: PC-3 prostate
# SK-MEL-5 melanoma = tested on: SK-MEL-5 melanoma
# UACC-62 melanoma = tested on: UACC-62 melanoma
# LOX IMVI melanoma = tested on: LOX IMVI melanoma
# SK-MEL-28 melanoma = tested on: SK-MEL-28 melanoma
# SK-MEL-2 melanoma = tested on: SK-MEL-2 melanoma
# EKVX NSCLC = tested on: EKVX NSCLC
# SN12C renal = tested on: SN12C renal
# UO-31 renal = tested on: UO-31 renal
# TK-10 renal = tested on: TK-10 renal
# CAKI-1 renal = tested on: CAKI-1 renal
# A498 renal = tested on: A498 renal
# CCRF-CEM leukemia = tested on: CCRF-CEM leukemia
# ACHN renal = tested on: ACHN renal
# MOLT-4 leukemia = tested on: MOLT-4 leukemia
SMILES,growth (HCT-15 colon),growth (HT29 colon),growth (SNB-75 CNS),growth (SNB-19 CNS),growth (U251 CNS),growth (PC-3 prostate),growth (SK-MEL-5 melanoma),growth (UACC-62 melanoma),growth (LOX IMVI melanoma),growth (SK-MEL-28 melanoma),growth (SK-MEL-2 melanoma),growth (EKVX NSCLC),growth (SN12C renal),growth (UO-31 renal),growth (TK-10 renal),growth (CAKI-1 renal),growth (A498 renal),growth (CCRF-CEM leukemia),growth (ACHN renal),growth (MOLT-4 leukemia)
COc1cc(/C=N/Nc2nc3c([nH]2)c(=O)n(C)c(=O)n3C)ccc1O,105% (inactive),97.7% (inactive) and 110% (inactive),86.9% (inactive) and 88% (inactive),112% (inactive) and 108% (inactive),99.1% (inactive) and 104% (inactive),99% (inactive) and 98% (inactive),97.9% (inactive) and 104% (inactive),91.9% (inactive) and 97.9% (inactive),98.2% (inactive) and 116% (inactive),108% (inactive) and 107% (inactive),98.2% (inactive) and 108% (inactive),103% (inactive) and 119% (inactive),97.4% (inactive) and 98.2% (inactive),86.7% (inactive) and 86.2% (inactive),95.7% (inactive) and 93.1% (inactive),99.3% (inactive) and 118% (inactive),82.3% (inactive) and 77.6% (inactive),89.2% (inactive) and 104% (inactive),,
CCN(CC)C(=O)c1cccnc1,106% (inactive),103% (inactive),98.7% (inactive),105% (inactive),96.2% (inactive),100% (inactive),103% (inactive),105% (inactive),100% (inactive),111% (inactive),108% (inactive),112% (inactive),106% (inactive),116% (inactive),97.8% (inactive),,114% (inactive),97.4% (inactive),107% (inactive),92.8% (inactive)
CCOC(=O)C(C(=O)OCC)C(c1ccccc1)N1CCN(c2ccccc2)CC1 (configuration not stated),108% (inactive) and 94.8% (inactive),107% (inactive) and 106% (inactive),94.7% (inactive) and 103% (inactive),99.4% (inactive) and 110% (inactive),105% (inactive) and 98% (inactive),110% (inactive) and 109% (inactive),105% (inactive) and 102% (inactive),98.7% (inactive) and 107% (inactive),103% (inactive) and 98.4% (inactive),109% (inactive) and 111% (inactive),105% (inactive) and 100% (inactive),107% (inactive) and 103% (inactive),98.2% (inactive) and 110% (inactive),73.8% (inactive) and 78.9% (inactive),98.1% (inactive) and 113% (inactive),,139% (inactive) and 107% (inactive),95.9% (inactive),105% (inactive),103% (inactive) and 99.1% (inactive)
Nc1cc(-c2cccc(OC(F)(F)F)c2)nc2ccc(N3CCCC3)cc12,7.95% (active) and 7.96% (active) and 7.69% (active),1.32% (active) and 5.14% (active) and -8.94% (active),29.7% (inactive) and 34.7% (inactive),31% (inactive) and 30.5% (inactive) and 23% (inactive),-3.82% (active) and 5.25% (active) and 1.38% (active),20.5% (inactive) and 22.2% (inactive) and 18.3% (inactive),-41.1% (active) and -39.4% (active) and -14.8% (active),8.8% (active) and 27.2% (inactive) and 38.7% (inactive),2.06% (active) and 12.6% (inactive) and 20.4% (inactive),-57.4% (active) and 37.1% (inactive) and 52.9% (inactive),11.9% (inactive) and 37.9% (inactive) and 12.2% (inactive),30.1% (inactive) and 29.9% (inactive) and 38.4% (inactive),25.8% (inactive) and 27.9% (inactive) and 25.9% (inactive),-6.86% (active) and 12.7% (inactive) and 14.1% (inactive),46.7% (inactive) and 44.3% (inactive) and 40.9% (inactive),,19.9% (inactive) and 22.5% (inactive) and -7.01% (active),-15.1% (active) and 2.73% (active) and 4.3% (active),27.4% (inactive) and 28.9% (inactive) and 26.3% (inactive),10.7% (inactive) and 12.7% (inactive) and 12.8% (inactive)
CCN(CC)CCC(CNc1ccnc2cc(Cl)ccc12)c1ccc(OC)cc1 (configuration not stated),42.6% (inactive) and 30.8% (inactive),26.4% (inactive) and 14% (inactive),68.6% (inactive) and 34.1% (inactive),98.5% (inactive) and 92.2% (inactive),58.5% (inactive) and 50.6% (inactive),66.5% (inactive) and 62.2% (inactive),38.3% (inactive) and 30.4% (inactive),45.3% (inactive) and 51.9% (inactive),40.2% (inactive) and 32.1% (inactive),-78.4% (active) and -54.7% (active),101% (inactive) and 61.7% (inactive),69.6% (inactive) and 85.6% (inactive),71.4% (inactive) and 60.8% (inactive),-5.93% (active) and -3.07% (active),58.5% (inactive) and 46.3% (inactive),55.6% (inactive) and 21.6% (inactive),,63.4% (inactive) and 45.8% (inactive),,52.3% (inactive) and 52.5% (inactive)
Cn1c(SSc2ccc(-c3cccnc3)n2C)ccc1-c1cccnc1,111% (inactive) and 104% (inactive),110% (inactive) and 115% (inactive),89.4% (inactive) and 97.7% (inactive),110% (inactive) and 109% (inactive),72.6% (inactive) and 106% (inactive),65% (inactive) and 68.2% (inactive),95.6% (inactive) and 91.6% (inactive),82.5% (inactive) and 109% (inactive),59% (inactive) and 98.2% (inactive),98.9% (inactive) and 104% (inactive),106% (inactive) and 107% (inactive),94.8% (inactive) and 99.5% (inactive),100% (inactive) and 114% (inactive),95.8% (inactive) and 104% (inactive),117% (inactive) and 102% (inactive),94.3% (inactive) and 103% (inactive),82.2% (inactive) and 95.7% (inactive),45.2% (inactive) and 68.6% (inactive),,80.2% (inactive) and 17.5% (inactive)
COc1cc2nc(N3CCN(C(=O)C4COc5ccccc5O4)CC3)nc(N)c2cc1OC (configuration not stated),108% (inactive) and 97.5% (inactive) and 105% (inactive),71.4% (inactive) and 93.9% (inactive),71.3% (inactive) and 76.9% (inactive) and 92.7% (inactive),99.7% (inactive) and 96% (inactive) and 101% (inactive),91.8% (inactive) and 86.8% (inactive) and 99.1% (inactive),91.7% (inactive) and 93.1% (inactive) and 110% (inactive),92.2% (inactive) and 86.6% (inactive) and 101% (inactive),102% (inactive) and 101% (inactive) and 103% (inactive),88% (inactive) and 94.2% (inactive) and 98.7% (inactive),99.9% (inactive) and 102% (inactive) and 107% (inactive),112% (inactive) and 93.8% (inactive),97.5% (inactive),88.1% (inactive) and 83% (inactive) and 99.7% (inactive),,86.4% (inactive) and 88.4% (inactive),103% (inactive) and 82.2% (inactive) and 87.4% (inactive),,74.9% (inactive) and 89.6% (inactive) and 97.8% (inactive),121% (inactive) and 92.4% (inactive) and 98.8% (inactive),91.1% (inactive) and 66.1% (inactive) and 94.4% (inactive)
Oc1ccccc1/C=N\NC(=S)N/N=C/c1ccccc1O,19.1% (inactive) and 22.4% (inactive),39.1% (inactive) and 54.6% (inactive),77% (inactive) and 90.1% (inactive),51.1% (inactive) and 44.6% (inactive),41% (inactive) and 24.2% (inactive),35% (inactive),35.7% (inactive) and -37% (active),20.4% (inactive) and -5.16% (active),28.4% (inactive) and 25.3% (inactive),53.6% (inactive) and 58.8% (inactive),82.3% (inactive) and 24.6% (inactive),61% (inactive) and 71.2% (inactive),58.8% (inactive) and 51.3% (inactive),12.4% (inactive) and 15.5% (inactive),51.4% (inactive) and 24.3% (inactive),-15.7% (active) and 12.3% (inactive),58.5% (inactive),15.9% (inactive) and 15.1% (inactive),,21.6% (inactive) and 16% (inactive)
O=C1c2ccccc2C(=O)N1/N=C/c1ccc2c(c1)OCO2,98.2% (inactive),94.3% (inactive),104% (inactive),93% (inactive),99.8% (inactive),74.1% (inactive),105% (inactive),90.3% (inactive),100% (inactive),103% (inactive),95.1% (inactive),116% (inactive),86.3% (inactive),,102% (inactive),,81.4% (inactive),93.1% (inactive),94.2% (inactive),86.3% (inactive)
